test system: VDR:RXRa (NR concentration 270 nM, RXRa partner concentration 90 nM); assay: PBM binding z-score (relative to random genomic background probes); higher = stronger binding; sequences stand for … in GC…GCGATTGACAGCGTAGAATGAAGG
Experimental: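 Protein-binding microarray (Agilent 4x180K custom design, double-stranded 60-nt probes: 5' GC cap, 34-nt variable region, 24-nt constant primer region; full probe sequence given). Purified or IVT nuclear receptor:RXRα heterodimers (3:1 NR:RXRα, mostly 270:90 nM) or homodimers were incubated for 1 h in PBS with 2% milk and no ligand, then detected with Alexa488 antibodies. Fluorescence from o1-orientation probes (~5 replicates averaged) was converted to z-scores against 500 random hg19 background probes. Variable regions are seed direct-repeat (DR0–DR5) sites, all their single-nucleotide variants and half-site ablations.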

Sequence | PBM binding z-score
TTACCAAGGTGAGCTGATGTCGTTGATCCAACTC | -0.0183
CTCGAAAGGTCGGTTGAGGTGAGTACACGGATAA | 2.84
ATCTCTAGGTAACCAAGTTCAGTGGATGCCGAAC | 4.04
CCCAGTTGGTCAGGAGGTCACACACCGGATATGA | 3.96
CAAACTAGGTCAAGGGTCAAAGTCGAGCCAACCA | 5.5
TAGCCTAGGTCATTGGGCCAGGATAGTACGCATC | 1.85
ACTAGCAGGCAAAGTTTGGGTCACTCAAACAAAG | 0.478
ATCGAAAGGTCGAGGTGCGTATAGAGAAAGGGAA | 2.16
TCTGGTAGGTCAGTTGGTCAGCTAACGAGCTGCC | 0.483
CCGACTGGGGCATAAGGTTACCTTAAGCCAGCCC | 0.0606
CCTATTAGTTGACCATAAGGGGAACCGAAGCTCG | 0.632
CAGCCTAGGTCAGGGTCAGTATAGGAGGAACGTT | 2.7
ACACACAGGTGATGAAGGTAACTCAGGCTATCAT | 0.511
TCATATAGGTAATACAGGTGAACGTCGGCATCTA | 1.18
TGTCTAAGTTCAAAGGTAACGTAAGTATCCACAC | 4.6
GCTGCTAGCTCAACTGATGGTCAGCTAAAGCTCG | -0.797
CAAACTAGGTCAAAGCTCAAAGTCGAGCCAACCA | 1.74
GCTCGTAGGACAAGGTCAGAGCTTTGTCCGTAGA | 1.4
AGAACGAGGGCAATGAGTTGATAGCCCGGGTGGC | 4.73
CCGTACGGGTCACTCCAGGTTATAGCATCGGAGT | 4.39

Sequence | PBM binding z-score
GTACCAAGGTGAATACGTCGTTGATGAGTAGGCG | -0.262
GATACAGGGTCAAGGACAGAGTACGCGTATTGAT | 4.78
CATCCTAGGTCAGGGCCAGTATAGGAGGAACGTT | 0.731
CTACCTAGGTGAACAAGGTCGTTGATTACTATTC | 5.37
GCTAGCAGGCCATTAGGGTCACTCAATGACGGGC | 4.6
ATCTCTAGGTAAGACTCAGTGCAGTGAAGAACGC | -0.0962
CAAACTAGGTCACGAAAGGTCTAAGTCGAATGAC | 3.75
CAAACTAGGTCACTGGAAGGTCAAAGTCCGCATG | 5.33
TCATATAGGTAAAGGTGGAAGTCGAACGATATGA | 0.368
ACTCGGAGTACAAAGGTCAGAGCTACGCCAGTGA | 3.59
AGAACGAGGGCAATGAGTTGATAGAACGGGTGGC | 5.04
CTACCAAGGTGAAAAAGGTCGTTGATTACTATTC | 4.09
CATACAGTGTCAGCTAGGCCAGAGTAGGGACGGC | -0.152
CCGACTGGGGAAGAAAGGTTACCATACCATCCGG | 0.522
TCAGACTGGTGAAGGTAACTCAGGTACGCAGTCG | 0.31
TCTGGCAGGCCAGAGGGTCACTCAAGAGGTACGG | 1.5
CCTACTGGGCCATCAGGTCATTGAGATCAACGTT | 3.41
CCTAGCAGGACAATCTGGGTCACTCAAGGCTTGA | 0.704
CGTCCAAGGTCATAGGAGGTCAGTGTAGACAGAT | 6.49
AATACAGGGTCTTCGTAGGCCAGAGTACGCACAG | 0.0684

— the supplement of paper PMC6555819
